Screening results: PubChem, National Center for Advancing Translational Sciences (NCATS)
JMJD2E inh: blocks human JMJD2E demethylase activity | B2RXH2 | JMJD2E catalytic domain, FDH-coupled NADH fluorescence (FDH is formaldehyde dehydrogenase) | Potency, µM (top dose mostly 57.1 µM), for inactives: at the top dose activity change, negative = inhibition, most hits filed as inhibitors | hit rate 1.6% among 230,000; active means well fitted inhibition curve with a large enough effect, not every such curve was filed as active; inconclusive means small, poorly fitted or top-dose-only effect, or another doubt; inactive means no such curve, though single readings can be large or run the other way;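 further: 0% = wells with enzyme and -100% = buffer wells without enzyme; nearly all actives have a fitted effect of over 50% in size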
Target sequence (B2RXH2 1-337 limits assumed): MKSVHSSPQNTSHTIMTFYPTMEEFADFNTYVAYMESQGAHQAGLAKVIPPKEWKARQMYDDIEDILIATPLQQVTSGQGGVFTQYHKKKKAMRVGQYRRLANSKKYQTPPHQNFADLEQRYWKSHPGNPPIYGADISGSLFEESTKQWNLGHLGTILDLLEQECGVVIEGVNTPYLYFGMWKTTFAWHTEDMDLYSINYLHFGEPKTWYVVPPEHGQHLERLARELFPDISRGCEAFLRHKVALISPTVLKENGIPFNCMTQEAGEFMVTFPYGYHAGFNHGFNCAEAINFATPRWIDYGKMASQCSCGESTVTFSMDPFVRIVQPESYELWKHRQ
TDP1 inh: TDP1 (human) enzyme inhibition; recombinant TDP1, AlphaScreen DNA substrate cleavage; Potency, µM (top dose mostly 130 µM), without a hit: at the top dose activity change, negative = inhibition, most hits filed as inhibitors; hit rate 0.28% among 350,000; Q9NUW8; further: nearly all actives have a fitted effect of over 40% in size
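Enzyme-compound mixtures sat 15 min at room temperature, followed by a 5 min reaction with 15 nM final substrate and 10 min with AlphaScreen beads. Recombinant human Tdp1 was used at 1 nM final.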
RECQ1 helicase: inhibitors of human RECQ1 DNA helicase; RECQ1 DNA unwinding, red fluorescence kinetic read; Potency, µM (titrated, usually from 57.3 µM), for the others: at the highest dose activity, negative = inhibition, actives largely listed as inhibitors; hit rate 0.54% among 240,000; AID 2549; P46063;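 further: plate controls were vehicle for no effect and no enzyme for full effect; nearly all actives have a fitted effect of over 30% in size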
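50 nM RECQ1T1 preincubated 15 min with compound in Tris pH 8.0 buffer with MgCl2, DTT, Tween-20 and 2.5 ug/ml poly(dI-dC); started with 200 nM TAMRA/BHQ-2 forked duplex and 2 mM ATP. Unwinding read as fluorescence (525/598 nm), two reads 2 h apart.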
APEX1 inh: APE1 (human) endonuclease inhibition | hit rate 0.35% among 350,000 | Potency, µM (highest dose often 65.8 µM), for the others: at the highest dose activity change, negative = inhibition, actives largely listed as inhibitors | recombinant APE1, TAMRA/BHQ-2 abasic DNA cleavage fluorescence | P27695 | AID 2517;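 further: plate controls were vehicle for no effect and reference inhibitor for full effect; nearly all actives have a fitted effect of over 55% in size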
Target sequence (P27695 whole entry, looked up): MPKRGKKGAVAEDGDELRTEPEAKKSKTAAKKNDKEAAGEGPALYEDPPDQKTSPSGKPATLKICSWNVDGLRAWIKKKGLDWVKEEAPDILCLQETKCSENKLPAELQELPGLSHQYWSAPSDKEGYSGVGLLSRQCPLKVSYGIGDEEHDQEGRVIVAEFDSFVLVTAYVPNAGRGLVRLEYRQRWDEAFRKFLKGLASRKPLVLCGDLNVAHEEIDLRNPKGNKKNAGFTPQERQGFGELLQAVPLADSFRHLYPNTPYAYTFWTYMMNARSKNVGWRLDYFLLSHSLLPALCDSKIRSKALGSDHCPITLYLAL
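Quantitative HTS: incision of a TAMRA/BHQ-2 double-stranded substrate bearing a tetrahydrofuran abasic site by 0.75 nM APE1 raises fluorescence. Substrate 50 nM final, added after 15 min compound preincubation at room temperature; progress as third-minus-first kinetic read difference.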
BLM inh: inhibitors of human Bloom syndrome helicase BLM; Potency, µM (doses to about 56.1 µM), for the others: at the top dose activity change, negative = inhibition, most hits filed as inhibitors; recombinant BLM DNA unwinding, fluorescence dequenching; hit rate 0.2% among 350,000;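 further: plate controls were vehicle for no effect and no enzyme for full effect; nearly all actives have a fitted effect of over 35% in size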
KAT2A inh: blocks human GCN5L2 histone acetyltransferase | Q92830 | GCN5L2 HAT assay, ThioGlo1 CoA-SH fluorescence | Potency, µM (highest dose often 58.9 µM), for the others: top-dose activity change, negative = inhibition, most hits filed as inhibitors | hit rate 0.21% among 390,000 | AID 504327
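Fluorescence readout, Ex340nm/Em540nm: ThioGlo1 (50uM final) reacts with free CoA thiol released as 20nM GCN5L2 acetylates H3(1-25) peptide (75uM) using acetyl-CoA (70uM). Compound and enzyme sat 15 min beforehand; 20 min room-temperature reaction.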
The depositor's hits bear a star; ! = not confirmed by another sample; [ ] = dose if it differs, or a comment. The sample as a whole holds a higher share of hits than the screen did. Unless noted, the call rests on the fitted dose curve; in most records, active means well fitted curve in the direction sought with a large enough effect; inconclusive means small, poorly fitted or top-dose-only effect, or another doubt; inactive means no such curve, though single readings can be large; an effect the other way counts as inactive or inconclusive. Unless noted, on the % scale 0 is the no-effect control and ±100 the full control effect; potency means the concentration at half of the fitted maximal effect.

For Cc1ccc(/C=C2\C(=O)NC(=S)N(c3cccc(F)c3)C2=O)o1 the results were TDP1 inh -4%, APEX1 inh -6%, BLM inh -11% and KAT2A inh -28%.
Screening Clc1ccc(C(c2ccc(Cl)cc2)C(Cl)Cl)cc1 returned RECQ1 helicase -10% and APEX1 inh 2%.
Screening Cc1nc2c(=O)n(C)c(=O)nc-2n(C)n1 returned JMJD2E inh 2%, TDP1 inh 6%, RECQ1 helicase inactive, APEX1 inh -1%, BLM inh 0.79µM* and KAT2A inh -6%.
O=[N+]([O-])c1ccc(O)c([N+](=O)[O-])c1 was read as JMJD2E inh -26%, TDP1 inh 1%, RECQ1 helicase -14%, APEX1 inh 0%, BLM inh 4% and KAT2A inh inconclusive.
Screening Oc1cc2c(cc1O)[C@H]1c3ccccc3CNC1CC2 (some centres not stated) returned JMJD2E inh 20µM*, TDP1 inh 4%, RECQ1 helicase -8% and APEX1 inh -4%.
Screening Cn1c(O)c(/C=N/NC(=O)c2ccncc2)c(=O)n(C)c1=S returned JMJD2E inh 32µM*, RECQ1 helicase -2%, APEX1 inh -3%, BLM inh -8% and KAT2A inh -17%.
`COc1ccc(OC)c(N2C(=O)/C(=C/c3ccco3)C(=O)NC2=S)c1` gave APEX1 inh 0.095µM*, BLM inh 1.6µM* and KAT2A inh 13µM*.
Cc1ccc(N2C(=O)NC(=O)/C(=C/c3ccc(OC(=O)c4cccs4)cc3)C2=O)cc1 was read as JMJD2E inh 20µM*, RECQ1 helicase -7%, APEX1 inh -5%, BLM inh -2% and KAT2A inh -18%.
`CCC(N)C(O)c1ccc(O)c(O)c1` (configuration not stated) gave JMJD2E inh 14µM*, RECQ1 helicase 12%, APEX1 inh -4%, BLM inh 3% and KAT2A inh -4%.
Screening CCC12CCN(C)CC1Oc1c(C)cccc12 (configuration not stated) returned APEX1 inh 12%.
For CCOP(=S)(OCC)SCSC(C)(C)C the results were TDP1 inh 7%, RECQ1 helicase -8% and APEX1 inh 0%.
For COc1cc2c(cc1O)C[C@H]1c3c(cc(OC)c(O)c3-2)CCN1C the results were JMJD2E inh inconclusive, TDP1 inh -11%, RECQ1 helicase 25µM*, APEX1 inh inconclusive and BLM inh -23%.
`CCN1C(=O)/C(=C\c2ccc([N+](=O)[O-])s2)C(=O)NC1=S` gave JMJD2E inh 2.5µM*, RECQ1 helicase inconclusive, APEX1 inh inconclusive, BLM inh inconclusive and KAT2A inh 8.9µM*.
O=C(O)CCCC[C@@H]1SC[C@H]2NC(=O)N[C@@H]12 was read as JMJD2E inh -9%, TDP1 inh 30%[56.1 µM], RECQ1 helicase -4%, APEX1 inh -4% and BLM inh -1%.
For C=CC1CC=CCC1 (configuration not stated) the results were TDP1 inh 9%, RECQ1 helicase -7% and APEX1 inh -2%.
`Cc1ccc(-c2cn3c(=S)[nH]nc3s2)cc1` gave JMJD2E inh 6.3µM*, TDP1 inh 3%, RECQ1 helicase inactive, APEX1 inh -6%, BLM inh 2% and KAT2A inh 14µM*.
CO/N=C(/C(=O)NC1C(=O)N2C(C(=O)O)=C(CSc3nc(=O)c(O)nn3C)CSC12)c1csc(N)n1 (configuration not stated) was read as JMJD2E inh -17%, TDP1 inh 7.1µM*, RECQ1 helicase -3%, APEX1 inh inconclusive, BLM inh -5% and KAT2A inh -12%.
Screening O=c1[nH]c(=O)n(-c2cccc(Cl)c2)c(O)c1C=NCCN1CCCCC1 returned JMJD2E inh -11%, TDP1 inh 9%, RECQ1 helicase -11%, APEX1 inh 3%, BLM inh -8% and KAT2A inh -1%.
C[C@]12CC[C@H]3[C@@H](CC[C@@]45O[C@@H]4C(=O)C(C#N)C[C@]35C)[C@@H]1CC[C@@H]2O (some centres not stated) was read as BLM inh 4% and KAT2A inh -1%.
For COc1ccc(CCn2c(O)c(C=NCc3cccnc3)c(=O)[nH]c2=O)cc1OC the results were JMJD2E inh 5%, TDP1 inh 6%, RECQ1 helicase -8%, APEX1 inh 4%, BLM inh 2% and KAT2A inh 1%.
For Cc1c(CC(=O)N2C[C@H]3C[C@@H](C2)c2cccc(=O)n2C3)c(=O)oc2cc(O)c(Cl)cc12 the results were APEX1 inh 3%, BLM inh 1% and KAT2A inh 20µM*.
For COc1ccc(N2C(=O)NC(=O)/C(=C/c3cccc(OC(=O)c4cccs4)c3)C2=O)cc1Cl the results were JMJD2E inh -15%, TDP1 inh -5%, RECQ1 helicase -8%, APEX1 inh -4%, BLM inh -1% and KAT2A inh inconclusive.
For O=C(O)CC1OCC=C2CN3CCC45C6=CC(=O)C(=O)C([N+](=O)[O-])=C6NC4C1C2CC35 (configuration not stated) the results were JMJD2E inh 0.063µM*, TDP1 inh -1%, RECQ1 helicase inconclusive, APEX1 inh -4%, BLM inh inconclusive and KAT2A inh -15%.
For O=C(N/N=C/c1c(O)n(Cc2ccccc2)c(=O)[nH]c1=O)c1ccncc1 the results were JMJD2E inh 20µM*, TDP1 inh 9%, RECQ1 helicase -3%, APEX1 inh 4%, BLM inh -3% and KAT2A inh -18%.
`C[C@]12CC[C@@H]3c4ccc(O)cc4CC[C@H]3[C@@H]1C[C@@H](O)[C@@H]2O[C@@H]1O[C@H](C(=O)O)[C@@H](O)[C@H](O)[C@H]1O` gave JMJD2E inh 22µM*, TDP1 inh 3%, RECQ1 helicase -11%, APEX1 inh 14%, BLM inh -5% and KAT2A inh -2%.
Screening Cc1c(N=Nc2c(O)[nH]c(=O)[nH]c2=O)c(=O)n(-c2ccccc2)n1C returned JMJD2E inh 3.5µM*, TDP1 inh 10%, RECQ1 helicase 6%, APEX1 inh -4%, BLM inh 0% and KAT2A inh -5%.
`CN[C@@H](C)[C@H](O)c1ccccc1` gave JMJD2E inh 3.5µM*, TDP1 inh 18%[56.1 µM], RECQ1 helicase -4%, APEX1 inh 2% and BLM inh inconclusive.
`CC(C)Br` gave TDP1 inh 11%, RECQ1 helicase -13% and APEX1 inh 4%.
`O=c1[nH]c(=O)n(C2CCCCC2)c(O)c1C1NCCc2ccccc21` (configuration not stated) gave JMJD2E inh 7%, TDP1 inh 5%, RECQ1 helicase inactive, APEX1 inh 0%, BLM inh 0% and KAT2A inh 0%.
